The source of these data is PubChem BioAssay (EPA / NIEHS).

Active and inactive are the calls of the source. How the source made its calls: active means hit-call score of the fitted dose curve at least 0.9, where 1 is the maximum; inactive means score below 0.9.

Read-out in the experiment: Interferon-inducible T-cell alpha chemoattractant (ITAC), CXCL11 (gene 6373)
Nature of the experiment: BSK_hDFCGF_ITAC: BioMAP Diversity Plus: hDFCGF Assay for Interferon-inducible T-cell alpha chemoattractant (ITAC) Biomarker Activity (AID 2284251). The following applies: primary human foreskin fibroblasts. The method, then: BSK_hDFCGF is a cell-based, multiplexed-readout assay that uses foreskin fibroblast, a human skin primary cell, with measurements taken at 24 hours after chemical dosing in a 96-well plate.BSK_hDFCGF_ITAC is an assay component measured in the BSK_hDFCGF assay. It measures I-TAC antibody related to regulation of gene expression using ELISA technology.Data from the assay component BSK_hDFCGF_ITAC was analyzed at the endpoint, BSK_hDFCGF_ITAC, in the positive analysis fitting direction relative to DMSO as the negative control and baseline of activity. Using a type of binding reporter, gain or loss-of-signal activity can be used to understand protein changes. To generalize the intended target to other relatable targets, this assay endpoint is annotated to the 'cytokine' intended target family, where the subfamily is 'chemotactic factor'.
The levels of cell surface (or secreted, indicated by the prefix "s") biomarker endpoints were measured by ELISA. Overt cytotoxicity to cells in confluent adherent cultures (all systems other than the BT system) was assessed by measuring total protein levels using sulforhodamine B (SRB) staining in parallel cultures at the time of biomarker measurements, indicated as SRB endpoints. For proliferation assays for adherent cell types, individual cell types are cultured at sub-confluence and relative cell numbers quantified by SRB staining at time points optimized for each system (48 h: 3C and CASM3C systems; 72 h: BT and HDF3CGF systems; 96 h: SAg system). SRB was performed by staining cells with 0.1% SRB after fixation with 10% TCA and reading wells at 560 nm.Viability and proliferation of PBMC (T cells) was quantified by Alamar Blue reduction for the SAg and BT systems. For PBMC viability (referred to as PBMC Cytotoxicity within the assay endpoint names), cells were plated (75,000/well in a 96-well plate) and then chemical samples added for 1 h before addition of activators, SEB and TSST-1 (20 ng/mL final concentration each). Cells were incubated for 90 h. Then, Alamar Blue (20 uL/well) (Invitrogen, Cat DAL1100) was added for 6 h, and the plates were read with a fluorescence microplate reader at 546/580 nm (excitation/emission). For PBMC proliferation, cells were plated and activated as above but incubated for only 16 h prior to addition of Alamar Blue. Plates were read after 6 h.
With `CC(=O)OCCC(C)CC(C)(C)C` (configuration not stated), the result was inactive.

On to `Cc1cc(C2(c3cc(C)c(O)cc3C)OS(=O)(=O)c3ccccc32)c(C)cc1O`, for which the outcome was inactive.

Take `CCC(=O)OCc1ccccc1`: the result was inactive.

Consider `C[C@H]1C[C@@H]2[C@H]([C@@H](O)C[C@@]3(C)[C@H]2CC[C@]3(O)C(=O)CO)[C@@]2(C)C=CC(=O)C=C12`, for which the outcome was inactive.

`NCCNCCN`: the outcome was inactive.

`OC1OC[C@@H](O)[C@H](O)[C@H]1O` (some centres not stated): the outcome was inactive.

Turning to `CC(=O)[C@H]1CC[C@H]2[C@@H]3CC=C4C[C@@H](O)CC[C@]4(C)[C@H]3CC[C@]12C`, the result was inactive.

As for `C=CCOC(=O)CCC1CCCCC1`, the outcome was inactive.

As for `OC[C@H]1O[C@H](O[C@]2(CCl)O[C@H](CCl)[C@@H](O)[C@@H]2O)[C@H](O)[C@@H](O)[C@H]1Cl`, the result was inactive.

Take `COc1cc(C=O)ccc1OC(=O)C(C)C`: the outcome was inactive.

Consider `CC[Si](OC(C)=O)(OC(C)=O)OC(C)=O`, for which the outcome was inactive.

With `Nc1cc([N+](=O)[O-])ccc1O`, the outcome was inactive.
